Laboratory results published in PubChem BioAssay (NCATS).
Results filed as inconclusive are left out. Values without a mark were called inactive. Calls come from the whole dose curve; as a rule, active = well fitted inhibition curve with a large enough effect; inconclusive = small, poorly fitted or top-dose-only effect, or effect the other way; inactive = flat fitted curve, though single readings scatter.

target: Ubiquitin carboxyl-terminal hydrolase 2 (Homo sapiens) (UniProt O75604); test: qHTS Validation Assay for Inhibitors of Ubiquitin-specific Protease USP2a Using CHOP2 as the Reporter (AID 463106); settings: USP2a cleavage of CHOP2 reporter, enzymatic; series mostly up to 38.3 µM; activity, negative = inhibition: at the top concentration
Sequence (O75604 whole entry, looked up): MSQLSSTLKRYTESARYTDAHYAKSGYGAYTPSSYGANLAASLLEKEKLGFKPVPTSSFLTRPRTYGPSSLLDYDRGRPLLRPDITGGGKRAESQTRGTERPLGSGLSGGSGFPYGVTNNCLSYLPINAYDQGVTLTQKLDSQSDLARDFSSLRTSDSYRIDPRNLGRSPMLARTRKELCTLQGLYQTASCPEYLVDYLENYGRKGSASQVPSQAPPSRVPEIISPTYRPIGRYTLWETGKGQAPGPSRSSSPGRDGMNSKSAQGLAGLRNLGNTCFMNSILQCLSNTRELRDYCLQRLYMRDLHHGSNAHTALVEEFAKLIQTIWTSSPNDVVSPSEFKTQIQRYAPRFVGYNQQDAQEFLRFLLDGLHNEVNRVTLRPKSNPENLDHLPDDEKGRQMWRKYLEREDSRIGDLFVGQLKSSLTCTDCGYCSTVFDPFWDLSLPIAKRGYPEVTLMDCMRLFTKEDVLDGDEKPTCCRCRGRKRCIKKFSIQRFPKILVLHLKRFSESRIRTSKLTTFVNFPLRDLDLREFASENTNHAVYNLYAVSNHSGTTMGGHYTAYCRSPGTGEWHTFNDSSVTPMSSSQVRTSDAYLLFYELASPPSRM
Source text: NIH Molecular Libraries Screening Centers Network [MLSCN]
NIH Chemical Genomics Center [NCGC]
PI Name: Nicholson, Ben. Progenra Inc, Malvern, PA
Homeostasis of cellular proteins is maintained through a combination of synthesis and degradation. The pathway that accounts for the majority of protein degradation is the ubiquitin-proteasomal pathway. Ubiquitin (Ub) is highly conserved in all cells and the generation of a multi-Ub chain typically targets proteins for degradation by the proteasome. However, ubiquitination is highly reversible and dynamic. Deubiquitination, the reverse process, is catalyzed through the action of enzymes referred to as isopeptidases or deubiquitinating enzymes (DUBs). This group of enzymes is collectively responsible for maintaining adequate pools of free ubiquitin and regulating the ubiquitination status of cellular proteins. The class of DUBs referred to as the ubiquitin-specific proteases (USP) family functions endoproteolytically to cleave Ub chains from a wide range of protein substrates. USP2a deubiquitinates fatty acid synthase (FASN) which has recently been identified as an emerging oncology target. To identify inhibitors of USP2a a cell-free assay was employed.
The reporter enzyme chosen is an enterokinase called CHOP2, which is activated when the Ub is cleaved by USP2. The free and now activated reporter can subsequently act on its reporter substrate. […] The assay was developed by Progenra, Inc. and has been licensed for sale by LifeSensors, Inc. as Ub-CHOP2-Reporter-Kit (#PR1101).
NCGC Assay Protocol Summary:
The assay buffer, prepared fresh at the day of the assay, contains 20mM Tris-HCl pH 8.0, 2mM CaCl2, 2mM beta-Mercaptoethanol, 0.05% CHAPS. 3ul of 20nM (10nM final) USP2 core, which is stored on ice, is dispensed into a medium-binding black solid Kalypsys 1,536 well plate using the Kalypsys dispenser. The assay plate is then pinned with 23nL compound with the Kalypsys pintool in columns 5-48. The controls are pinned as follows: column 1 two-fold dilutions of 2M NEM in duplicate; column 2 2M NEM (final concentration 38.2mM); column 3&4 DMSO. The assay plate is incubated at RT for 30min. Subsequently, 1.5uL of 100nM (25nM final) Ub-CHOP2 and 1.5uL of 100nM (25nM final) Reporter Substrate (both stored on ice and protected from light) were dispensed into the plate using the Kalypsys dispenser. Plates were read after 60min RT incubation on a ViewLux (Perkin Elmer) plate reader using the following wavelengths Ex 485nm /Em 531nm.
Data were normalized to the to AC100 inhibition (NEM). Concentration-response curves were fitted to the normalized data and the concentration-response curves were then classified based on curve quality (r2), response magnitude and degree of measured activity. The time zero reading was used to flag fluorescence artifacts.
Keywords: ubiquitination, deubiquitination, proteases, profluorescent, MLSMR, MLPCN, NIH Roadmap, qHTS, NCGC

| SMILES | activity, negative = inhibition [%] |
| --- | --- |
| C#C[C@]1(O)CC[C@H]2[C@@H]3CCC4=Cc5oncc5CC4(C)[C@H]3CCC21C (stereo not given in full) | 3.47 |
| CCNC(=O)[C@H]1O[C@@H](n2cnc3c(N)nc(NCCc4ccc(CCC(=O)O)cc4)nc32)[C@H](O)[C@@H]1O | 0.266 |
| NC(=S)NCCC[C@H](N)C(=O)O | 2.23 |
| COc1cccc(C(=O)NCCN2CCN(c3ccc(Cl)cc3)CC2)c1 | -1 |
| CCCC1(C)C(C#N)(C#N)C1(C#N)C#N | 0.537 |
| O=C(c1ccc(Cl)cc1)N1CCN(c2ccc([N+](=O)[O-])c3ncccc23)CC1 | -2.94 |
| O=C(O)CNC(=O)C(CS)Cc1ccccc1 (stereo not given) | 2.94 |
| CCc1c(C(=O)NCCc2ccc(N3CCCCC3)cc2)[nH]c2ccc(Cl)cc12 | -2.15 |
| Nc1ncnc2c1ncn2[C@@H]1O[C@H](COP(=O)(O)OP(=O)(O)OP(=O)(O)OP(=O)(O)OC[C@@H]2O[C@H](n3cnc4c(N)ncnc43)[C@@H](O)[C@H]2O)[C@@H](O)[C@H]1O | 3.43 |
| CC[C@@H](C)[C@H]1O[C@]2(CC[C@H]1C)C[C@@H]1C[C@@H](CC=C(C)[C@@H](O[C@H]3C[C@H](OC)[C@@H](O[C@H]4C[C@H](OC)[C@@H](O)[C@H](C)O4)[C@H](C)O3)[C@@H](C)C=CC=C3CO[C@@H]4[C@H](O)C(C)=C[C@@H](C(=O)O1)[C@]34O)O2 | -22.5 |
| O=c1[nH]c2cc([N+](=O)[O-])c([N+](=O)[O-])cc2[nH]c1=O | 4.17 |
| Brc1c(Br)c(Br)c2n[nH]nc2c1Br | -2.54 |
| Cc1nc2sccn2c(=O)c1CCN1CCC(=C(c2ccccc2)c2ccc(F)cc2)CC1 | -1.04 |
| COc1ccc(/C=C/C(=O)Nc2ccccc2C(=O)O)cc1OC | -0.188 |
| COC1=C(OC)C(=O)c2ccccc2C1=O | -0.901 |
| O=C(c1cc(O)c(O)c([N+](=O)[O-])c1)c1ccccc1F | 1.71 |
| CN1[C@@H](CC(=O)c2ccccc2)CCC[C@H]1C[C@H](O)c1ccccc1 | 0.555 |
| CNC(=O)[C@H]1O[C@@H](n2cnc3c(NCc4cccc(I)c4)ncnc32)[C@H](O)[C@@H]1O | 0.794 |
| CN1C2CCC1CC(OC(=O)C(O)c1ccccc1)C2 (stereo not given) | 1.37 |
| COc1ccc(NC(=O)/C=C/c2ccc(Cl)cc2)cc1 | 0.574 |

| SMILES | activity, negative = inhibition [%] |
| --- | --- |
| COC(=O)c1c(C)[nH]c(C)c1C(=O)c1ccccc1Cc1ccccc1 | -0.322 |
| NC(=O)C(=O)O | 5.68 |
| COc1cc(SC)ccc1C(=O)N1CCC(Cc2ccccc2)CC1 | -7.42 |
| N[C@@H](CC(=O)O)C(=O)O | -0.823 |
| CC(C)NC[C@H](O)COc1cccc2[nH]ccc12 | 0.129 |
| Cc1cc(NC(=O)Nc2ccc3c(ccn3C)c2)sn1 | -0.372 |
| NCC1OC(O[C@H]2[C@H](O)[C@@H](OC3C(O)C(N)CC(N)C3OC3OC(CO)C(O)C(O)C3N)O[C@@H]2CO)C(N)C(O)C1O (stereo not given in full) | 1.21 |
| Cc1cc(NC2CCCCC2)nc(-n2nc(C)cc2C)n1 | 1.61 |
| C[N+](C)(CCCCCC[N+](C)(C)CCCN1C(=O)c2cccc3cccc(c23)C1=O)CCCN1C(=O)c2cccc3cccc(c23)C1=O | -3.28 |
| CCCCN1CCC(n2c(=O)[nH]c3ccccc32)CC1 | 0.333 |
| CN(C)c1nc(N)c(C(=O)N=C(N)N)nc1Cl | 2.87 |
| CCCCC/C=C\CC(O)/C=C/c1cccc(CC(O)CCCCO)n1 (stereo not given) | 1.01 |
| CC(=O)N[C@H](C(=O)O)C(C)(C)SN=O | 0.132 |
| CN(C)c1ccc(/C=C2\C(=O)Nc3ccccc32)cc1 | -9.21 |
| CN(C)c1nc2c(Br)c(Br)c(Br)c(Br)c2[nH]1 | -0.209 |
| CNC(=O)[C@H]1O[C@@H](n2cnc3c(NCc4ccc(N)cc4)ncnc32)[C@H](O)[C@@H]1O | 2.67 |
| Clc1ccc(N2CCN(Cc3c[nH]c4ncccc34)CC2)cc1 | -0.186 |
| S=C(S)OC1CC2CC1C1CCCC21 (stereo not given) | 0.0793 |
| O=C(O)CCCC[C@@H]1CCSS1 | -0.606 |
| C[N+]1(C)CCC(OC(=O)C(c2ccccc2)c2ccccc2)CC1 | -2.14 |
